A short description of assay [1]: qHTS profiling of the MIPE4 collection as inhibitors of Plasmodium falciparum (3D7) proliferation (AID 743344).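 Note: scaled between DMSO vehicle wells and 0.29 µM artemisinin as full inhibition.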 The following applies: P. falciparum 3D7 in erythrocytes, SYBR Green DNA fluorescence, 72 h; at 28.5 µM unless noted. Summed up:
(§1)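 Erythrocytes infected with P. falciparum (0.3% parasitemia, 2.5% hematocrit) incubated with compounds 72 h at 37 C, 5% CO2. Lysis with saponin/Triton buffer containing SYBR Green I, overnight at room temperature in the dark; DNA fluorescence (485/535 nm) normalised to 0.29 uM artemisinin and DMSO.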
Background: In qHTS, concentration-response curves come from the screen itself.

Assay [2] in a line: qHTS profiling of the MIPE4 collection as inhibitors of Plasmodium falciparum (DD2) proliferation (AID 743345). The following applies: P. falciparum Dd2 in erythrocytes, SYBR Green DNA, 72 h; at 28.5 µM unless noted. Summed up: as §1

In turn, `Cc1coc2c1C(=O)C(=O)c1c-2ccc2c(C)cccc12` returned a parasite growth, % of DMSO control in assay [1] of 8.32%. The parasite growth remaining, % of DMSO control (lower = more inhibition) in assay [2] came to 19.5%.

With `C=C1CCC2[C@](C)(CO)C(O)CC[C@]2(C)C1CC=C1C(=O)OCC1O` (some centres undefined), the parasite growth, % of DMSO control in assay [1] is 94.9% [at 57.5 µM]. Further, the parasite growth remaining, % of DMSO control (lower = more inhibition) in assay [2] is 85.2% [at 57.5 µM].

`C[C@H](CCC(=O)O)[C@H]1CCC2C3C[C@H](O)[C@@H]4C[C@H](O)CC[C@]4(C)C3CC[C@@]21C` (some centres undefined) gave a parasite growth, % of DMSO control in assay [1] of 79.8%. The parasite growth remaining, % of DMSO control (lower = more inhibition) in assay [2] came out at 102%.

`C=C1C(=CC=C2CCC[C@]3(C)[C@@H]([C@H](C)CCCC(C)(C)O)CC[C@@H]23)C[C@@H](O)C[C@@H]1O`: the parasite growth, % of DMSO control in assay [1] was found to be 15.5%. Besides, in assay [2], the parasite growth remaining, % of DMSO control (lower = more inhibition) turned out to be 95.2%.

In turn, `Cc1cnc(Nc2ccc(N3CCN(C)CC3)cc2)nc1Nc1cccc(S(=O)(=O)NC(C)(C)C)c1` showed a parasite growth, % of DMSO control in assay [1] of 5.3%. In assay [2], the parasite growth remaining, % of DMSO control (lower = more inhibition) was determined as 8.81%.

In the case of `C=CC(=O)Nc1cc(NC(=O)c2ccc(C)c(NC(=O)c3ccno3)c2)cc(C(F)(F)F)c1`, in assay [1], the parasite growth, % of DMSO control amounted to 34%. For the same compound, the parasite growth remaining, % of DMSO control (lower = more inhibition) in assay [2] worked out at 52.8%.

In assay [1], `CCS(=O)(=O)Nc1ccc2[nH]c(O)c(C(=Nc3ccc(CN4CCCCC4)cc3)c3ccccc3)c2c1` yielded a parasite growth, % of DMSO control of 6.54%. Also, the parasite growth remaining, % of DMSO control (lower = more inhibition) in assay [2] turned out to be 7.14%.

Take `CC(=O)O[C@]1(C(C)=O)CC[C@H]2[C@@H]3C=C(C)C4=CC(=O)CC[C@]4(C)[C@@H]3CC[C@@]21C`: the parasite growth, % of DMSO control in assay [1] amounted to 23.2%. Moreover, the parasite growth remaining, % of DMSO control (lower = more inhibition) in assay [2] came to 73.4%.

In turn, `Cc1noc(-c2ccc(CSCCC(=O)O)cc2)c1NC(=O)OC(C)c1ccccc1Cl` (centres undefined) had a parasite growth, % of DMSO control in assay [1] of 41.1%. Also, the parasite growth remaining, % of DMSO control (lower = more inhibition) in assay [2] amounted to 96%.

`CC(=O)ON=C1C(c2c(O)[nH]c3cc(Br)ccc23)=Nc2ccccc21` registered a parasite growth, % of DMSO control in assay [1] of 2.37%. The parasite growth remaining, % of DMSO control (lower = more inhibition) in assay [2] was found to be 6.76%.

In assay [1], `C[C@H]1[C@@H](OC(=O)CCC(=O)O)O[C@@H]2O[C@@]3(C)CC[C@@H]4[C@H](C)CC[C@@H]1[C@@]24OO3` showed a parasite growth, % of DMSO control of 21.4%. The parasite growth remaining, % of DMSO control (lower = more inhibition) in assay [2] was 7.38%.

Compound `CC(=O)[C@]1(O)Cc2c(O)c3c(c(O)c2[C@@H](O[C@H]2C[C@H](N)[C@@H](O)[C@H](C)O2)C1)C(=O)c1ccccc1C3=O` gave a parasite growth, % of DMSO control in assay [1] of 27.7%. Besides, the parasite growth remaining, % of DMSO control (lower = more inhibition) in assay [2] turned out to be 46.3%.

For `CC(C)(C)[C@H](NC(=O)c1ccc(N)c(Cl)c1)C(=O)N1CCC[C@@H]1C(=O)N[C@H](C#N)CC(=O)O`, the parasite growth, % of DMSO control in assay [1] came to 160% [at 3.19 µM]. In assay [2], the parasite growth remaining, % of DMSO control (lower = more inhibition) was determined as 110% [at 3.19 µM].

In turn, `N[C@H]1CN(c2c(F)cc3c(=O)c(C(=O)O)cn(C4C[C@@H]4F)c3c2Cl)CC12CC2` (some centres undefined) showed a parasite growth, % of DMSO control in assay [1] of 20.3%. For the same compound, in assay [2], the parasite growth remaining, % of DMSO control (lower = more inhibition) came to 24.5%.

For the compound `Cc1nc(NC(=O)N2CCC[C@@H]2C(N)=O)sc1-c1ccnc(C(C)(C)C(F)(F)F)c1`, the parasite growth, % of DMSO control in assay [1] is 13.3%. Further, the parasite growth remaining, % of DMSO control (lower = more inhibition) in assay [2] came to 36.1%.

For `CC(C=CC(=O)NO)=C[C@@H](C)C(=O)c1ccc(N(C)C)cc1`, the parasite growth, % of DMSO control in assay [1] was determined as 5.14%. The parasite growth remaining, % of DMSO control (lower = more inhibition) in assay [2] is 7.38%.

In assay [1], `Cc1ncc(-c2ccnc(Nc3ccc(S(C)(=O)=O)cc3)n2)n1C(C)C` showed a parasite growth, % of DMSO control of 6.84%. For the same compound, the parasite growth remaining, % of DMSO control (lower = more inhibition) in assay [2] turned out to be 19.3%.

Turning to `COc1cc2c(cc1O)CCC1C2CC[C@@]2(C)C1CC[C@@H]2O` (some centres undefined), the parasite growth, % of DMSO control in assay [1] was 79.6%. In assay [2], the parasite growth remaining, % of DMSO control (lower = more inhibition) turned out to be 94.6%.

On to `CCn1c(=O)c2c(nc(C=Cc3ccc(OC)c(OC)c3)n2C)n(CC)c1=O`, for which the parasite growth, % of DMSO control in assay [1] was determined as 37.9%. The parasite growth remaining, % of DMSO control (lower = more inhibition) in assay [2] is 83.4%.

For the compound `C[C@H](NCc1ccc2c(c1)nc(NC(=O)c1ccc(-c3cn[nH]c3)s1)n2CCc1ccccc1)C(C)(C)C`, the parasite growth, % of DMSO control in assay [1] is 5.07%. The parasite growth remaining, % of DMSO control (lower = more inhibition) in assay [2] stood at 4.87%.

`CCc1nc(-c2cccc(C)c2)c(-c2ccnc(NC(=O)c3ccccc3)c2)s1` registered a parasite growth, % of DMSO control in assay [1] of 21.9%. Moreover, in assay [2], the parasite growth remaining, % of DMSO control (lower = more inhibition) is 47.6%.

With `c1cc(CN2CCCNCCNCCCNCC2)ccc1CN1CCCNCCNCCCNCC1`, the parasite growth, % of DMSO control in assay [1] was found to be 91.4%. In addition, the parasite growth remaining, % of DMSO control (lower = more inhibition) in assay [2] was 96.2%.

`CC(C)C[C@H](NC(=O)CNC(=O)c1cc(Cl)ccc1Cl)B1OC(=O)CC(CC(=O)O)(C(=O)O)O1` (some centres undefined): in assay [1], the parasite growth, % of DMSO control turned out to be 4.74%. Moreover, the parasite growth remaining, % of DMSO control (lower = more inhibition) in assay [2] worked out at 7.15%.

Turning to `O=C(CN1C(=O)C2(CCCC2)NC[C@H]1c1cc(F)cc(F)c1)Nc1ccc2c(c1)C[C@@]1(C2)C(=O)Nc2ncccc21`, the parasite growth, % of DMSO control in assay [1] was 26%. Moreover, the parasite growth remaining, % of DMSO control (lower = more inhibition) in assay [2] came to 86.9%.

In assay [1], `C[C@@H](NCc1cc2ccccc2[nH]1)c1cccc2ccccc12` had a parasite growth, % of DMSO control of 41.8%. Further, in assay [2], the parasite growth remaining, % of DMSO control (lower = more inhibition) turned out to be 83.3%.

In the case of `NC[C@H]1O[C@H](O[C@H]2[C@@H](O)[C@@H](O[C@H]3O[C@H](CO)[C@@H](O)[C@H](N)[C@@H]3O)[C@H](N)C[C@@H]2N)[C@H](N)C[C@H]1O`, in assay [1], the parasite growth, % of DMSO control worked out at 97.7%. In assay [2], the parasite growth remaining, % of DMSO control (lower = more inhibition) amounted to 92.9%.

The compound `C[C@H]1O[C@H](O[C@H]2[C@H](O)[C@@H](O)[C@@H](O[C@H]3[C@H](O)[C@@H](O)C(O)O[C@H]3CO)O[C@H]2CO)[C@H](O)[C@@H](O)[C@H]1N[C@H]1C=C(CO)[C@@H](O)[C@H](O)[C@@H]1O` (some centres undefined) had a parasite growth, % of DMSO control in assay [1] of 92.3%. For the same compound, the parasite growth remaining, % of DMSO control (lower = more inhibition) in assay [2] came to 127%.

For the compound `Nc1nc(=O)n([C@H]2CSC(CO)O2)cc1F` (some centres undefined), the parasite growth, % of DMSO control in assay [1] turned out to be 399%. Also, the parasite growth remaining, % of DMSO control (lower = more inhibition) in assay [2] is 99.2%.

`CC(=O)O[C@@]12CO[C@H]1C[C@H](O)[C@@]1(C)C(=O)[C@H](O)C3=C(C)[C@@H](OC(=O)C(O)[C@@H](NC(=O)OC(C)(C)C)c4ccccc4)C[C@@](O)([C@@H](OC(=O)c4ccccc4)[C@@H]21)C3(C)C` (some centres undefined) displayed a parasite growth, % of DMSO control in assay [1] of 5.89%. Also, in assay [2], the parasite growth remaining, % of DMSO control (lower = more inhibition) came to 18.8%.

On to `CC(C(C)N1CC(=O)NC(=O)C1)N1CC(=O)NC(=O)C1` (centres undefined), for which the parasite growth, % of DMSO control in assay [1] came out at 88.4%. Moreover, the parasite growth remaining, % of DMSO control (lower = more inhibition) in assay [2] was 80.3%.

On to `CC(=CC(=O)Nc1ccccc1C(=O)O)c1ccc2ccccc2c1`, for which the parasite growth, % of DMSO control in assay [1] came to 383%. In addition, the parasite growth remaining, % of DMSO control (lower = more inhibition) in assay [2] came out at 110%.

As to `Cc1cnn(C)c1C(=O)Nc1cc(Nc2ccc3c(C=Cc4ccccn4)n[nH]c3c2)ccc1F`, the parasite growth, % of DMSO control in assay [1] was 4.63%. The parasite growth remaining, % of DMSO control (lower = more inhibition) in assay [2] came to 12.8%.

The record behind these values is PubChem BioAssay (NCATS).
